Assay outcomes as filed in PubChem.
An excerpt weighted towards active compounds, which were near 14% of everything screened.
CRE Fsk mod: modulators of forskolin-stimulated CRE signaling in CHO cells; 71,000 tested, 2.5% active; CHO CRE-bla reporter (cAMP response element driving beta-lactamase), forskolin EC10, beta-lactamase ratio; Potency, µM (doses to about 38.2 µM), for inactives: at the highest dose activity change, negative = inhibition, most hits filed as activators; AID 662; active = well fitted activation curve with a large enough effect in the signal ratio, with a control signal flat, not every such curve was filed as active; inconclusive = small, poorly fitted or top-dose-only effect, or effect the other way, or a change in a side signal; the % refers to the signal ratio; note: potency is the fitted concentration of half-maximal effect; % of control where 0% means no effect
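CRE-bla CHO cells stimulated with EC10 NKH 477 (water-soluble forskolin) and compound titrations, 3 h at 37C; beta-lactamase read with CCF4 after 2 h at room temperature. Activity from 460/530 nm emission ratio, AC50 values for positive or negative modulation.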
HADH2 inh: inhibitors of human HADH2 dehydrogenase. Q99714. recombinant HADH2, NADH fluorescence, beta-hydroxybutyryl-CoA. Potency, µM (top dose mostly 57.1 µM), for inactives: at the top dose activity change, negative = inhibition, actives largely listed as inhibitors. 73,000 tested, 3.4% active. AID 886; note: potency is the fitted concentration of half-maximal effect; % is set by controls: 0 for no effect and ±100 for the full control effect; nearly all actives have a fitted effect of over 60% in size
Target sequence (Q99714 whole entry, looked up, one chain of several): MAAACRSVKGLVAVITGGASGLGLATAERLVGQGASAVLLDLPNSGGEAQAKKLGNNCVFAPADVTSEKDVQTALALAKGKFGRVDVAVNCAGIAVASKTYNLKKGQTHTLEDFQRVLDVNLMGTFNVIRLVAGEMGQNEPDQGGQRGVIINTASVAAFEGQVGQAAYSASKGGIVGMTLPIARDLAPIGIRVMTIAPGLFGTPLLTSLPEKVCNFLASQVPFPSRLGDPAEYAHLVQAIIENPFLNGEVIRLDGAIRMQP
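20 nM HADH2 + cpd, 15 min RT; add 1 mM NAD+/90 uM beta-hydroxybutyryl-CoA; kinetic fluorescence 360/450 nm, 4 min. Tris-HCl pH 9.0, 0.01% Tween-20.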
HSD17B inh: HSD17B dehydrogenase inhibition; 75,000 tested, 7.6% active; Q99714; recombinant HSD17B10, NADH fluorescence kinetic; Potency, µM (doses to about 57.1 µM), inactives show at the highest dose activity change, negative = inhibition, hits mostly inhibitors;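 note: the protocol describes HADH2 (HSD17B10) and not the HSD17B4 of the title; potency is the fitted concentration of half-maximal effect; % is set by controls: 0 for no effect and ±100 for the full control effect; nearly all actives have a fitted effect of over 70% in size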
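Enzyme plus compound, 15 min room temperature; substrate mix added (NAD+ 1 mM, beta-hydroxybutyryl-CoA 90 uM final); plates read kinetically for NADH fluorescence. HADH2 was His-tagged, E. coli-derived, 20 nM.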
AID923: qHTS Assay for Allosteric/Competitive Inhibitors of Caspase-1: Spectroscopic Profiling in AFC Spectral Region; compound fluorescence, AFC spectral region (405/520 nm); Potency, µM (titrated, usually from 57.5 µM), for inactives: top-dose fluorescence increase, most hits filed as activators; 75,000 tested, 1.1% active; note: potency is the fitted concentration of half-maximal effect; 0% is about no effect
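Compound autofluorescence profiled at 405 nm ex/520 nm em during kinetic caspase 1 run (50 nM enzyme, 5 uM Ac-WEHD-AFC, HEPES pH 7.5, 10 mM DTT). Titration up to 57 uM; baseline from regression intercept, normalized to AFC standard curve.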
A350 autofl: compound fluoresces in the Alexa 350 spectral region | AID 590 | max dye-equivalent concentration, M | Compound autofluorescence, 340/450 nm, Alexa 350 dye-equivalents; active compounds read high | 59,000 tested, 11% active; in the data active = max dye-equivalent concentration above about 10 nM; inconclusive = mostly about 1.1 nM to 9.6 nM
4-MU autofl: compounds fluorescent in 4-MU spectral region; compound autofluorescence, 340/450 nm, 4-MU equivalents; active compounds read high; max dye-equivalent concentration, M; 59,000 tested, 11% active; in the data active = max dye-equivalent concentration above about 10 nM; inconclusive = mostly about 1.1 nM to 9.6 nM
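Compounds in 100 mM Tris, pH 8.0, incubated 15 min at room temperature, then fluorescence read at 340 nm excitation/450 nm emission. Signal converted to 4-MU dye-equivalent concentration using an on-plate six-point 4-MU standard curve.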
* hit, by the source's call; i = inactive; ? = inconclusive; . = no result shown; [ ] = remark or other dose. Unless noted, calls come from the whole dose curve; as a rule, active = well fitted curve in the direction sought with a large enough effect; inconclusive = small, poorly fitted or top-dose-only effect, or another doubt; inactive = no such curve, though single readings can be large; an effect the other way counts as inactive or inconclusive.

SMILES	CRE Fsk mod	HADH2 inh	HSD17B inh	AID923	A350 autofl	4-MU autofl
CN(C)/N=N\c1nc[nH]c1C(N)=O	-1.1%[17.1 µM]	-0.2%[25.6 µM]	-5.2%[25.6 µM]	2.0%[25.7 µM]	i	i
Cc1ccccc1N1C(=O)c2sc3nc4c(c(=O)n3c2C1=O)CCC4	-18.6%	25.1µM*	-29.3%	2.4%	.	.
O=C(c1ccc2nc(N3CCOCC3)sc2c1)N1CCCC1	11.4%	5.5%	3.8%	2.2%	.	.
O=C(O)Cc1c(O)ccc2ccccc12	-3.7%[7.6 µM]	-9.0%[11.4 µM]	3.98µM*	0.6%[11.5 µM]	?	?
O=c1[nH]c(=S)[nH]c(-c2ccccc2)c1Cc1c(O)ccc2ccccc12	-8.5%[7.6 µM]	-2.0%[11.4 µM]	5.01µM*	-3.2%[11.5 µM]	?	?
COc1c(F)c(F)c(C(=O)Nc2ccc3oc(-c4ccncc4)nc3c2)c(F)c1F	4.3%	31.3%	25.1µM*	-0.3%	7.27e-08M*	6.9e-08M*
COc1cc(-c2nc(S(=O)(=O)c3ccc(C)cc3)c(N3CCOCC3)o2)cc(OC)c1OC	1µM*	14.6%	-9.6%	-0.8%	i	i
CO[C@H]1COC(=O)[C@H](C)NC(=O)[C@@H](C)COC(=O)C/C=C\[C@@H]1C	.	0.7%[11.4 µM]	9.0%[11.4 µM]	0.4%[11.5 µM]	.	.
c1ccc(N2CCN(c3nc4cc5c(cc4s3)OCO5)CC2)cc1	3.4%	7.94µM*	-11.5%	-2.8%	i	i
O=c1[nH]nc2n1CCCCC2	.	.	.	.	4.03e-08M*	3.78e-08M*
Cn1c(NCCCN2CCOCC2)nc2c1c(=O)n(Cc1ccc(Cl)c(Cl)c1)c(=O)n2C	-6.9%	6.6%	-10.7%	-0.7%	i	i
COc1ccc(-c2nnc(SCC#CCO)o2)cc1OC	?	-0.4%	?	-0.3%	i	i
Cc1cc(NC(=O)CSc2nc(C(C)C)nc3c2c(=O)n(C)c(=O)n3C)no1	10µM*	5.2%	8.7%	-1.0%	.	.
COc1ncc2nc(-c3ccccc3)c(=O)n(CCC#N)c2n1	?	39.8µM*	25.1µM*	5.1%	1.79e-08M*	1.33e-08M*
CCCc1c(OCCCOc2ccc(OCC(=O)O)cc2)ccc(CC=O)c1O	0.1µM*	-3.9%	?	-3.8%	.	.
CC(=O)OC1CC[C@@]2(C)C(CC[C@@]3(C)C2CC=C2C4CC(C)(C)CC[C@]4(C(=O)O)CC[C@@]23C)C1(C)C (stereo partly specified)	.	.	2.3%	0.2%	.	.
COc1nc(Nc2ccc(OC)c(Cl)c2)nc(OC)n1	10µM*	1.1%	-8.0%	-1.6%	i	i
COc1ccc2[nH]c3nc(SC(C)C)nnc3c2c1	?	16.6%	9.3%	0.8%	i	i
CCOC(=O)N1CCN(C(=O)c2ccc(C)c(S(=O)(=O)Nc3ccccc3)c2)CC1	-10.4%	?	25.1µM*	3.2%	2.54e-07M*	2.02e-07M*
O=C(Nc1ccccc1N1CCCCC1)c1ncoc1-c1ccc(F)cc1	?	-1.5%	?	-0.3%	1.35e-08M*	1.16e-08M*
Cn1c(NCCCN2CCOCC2)nc2c1c(=O)n(Cc1ccc(Cl)cc1)c(=O)n2C	4.6%	10.7%	-21.5%	1.0%	?	1.33e-08M*
O=c1c(O)c(-c2ccc(O)c(O)c2)oc2c(OC[C@H]3O[C@@H](O)[C@@H](O)[C@H](O)[C@@H]3O)c(O)cc(O)c12	11.1%	0.631µM*	.	.	i	i
CC(C)OC(=O)CSc1nc2ccccc2s1	-3.6%	-13.7%	4.2%	-0.1%	i	i
COC(=O)[C@@H]1C[C@@]2(O)[C@@H](O)[C@@H](O)[C@@H](O)C[C@H]2N1Cc1ccc(C(C)(C)C)cc1	.	.	?	-0.6%	.	.
COc1cc(N=c2ssnc2Cl)cc(OC)c1OC	18.4%	0.631µM*	7.94µM*	-2.0%	i	i
O=C1CC(c2ccc(F)cc2)Cc2nc(N3CCN(c4ccccc4)CC3)ncc21 (stereo unspecified)	?	?	60.2%	0.8%	?	2.03e-08M*
CCN1CCN(Cc2c(O)ccc3c(=O)c(-c4ccc(OC)c(OC)c4)c(C)oc23)CC1	15.3%	?	31.6µM*	0.3%	3.31e-07M*	2.61e-07M*
